Measurements: PubChem BioAssay (NCI)
About 79,000 compounds went through this panel and 15% of them were active in at least one assay; those are over-represented in the sample as a whole. Active and inactive are the calls of the source. Rule as the data show it: active = growth inhibition above about 70%; inactive = the rest.

What was measured:
[1] = NCI Yeast Anticancer Drug Screen. Data for the rad50 strain (AID 155);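 also: 0% = growth of vehicle-only cultures of the same strain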; settings: S. cerevisiae rad50 strain growth inhibition, stronger effect = higher value
Outline: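 Inhibition values express reduced yeast growth in compound-treated cultures relative to vehicle-treated controls.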

[2] = NCI Yeast Anticancer Drug Screen. Data for the mec2-1 strain (AID 157); settings: S. cerevisiae mec2-1 strain, stronger effect = higher value
Outline: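 Yeast mec2-1 mutant treated with compound. Readout: growth inhibition vs vehicle controls.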

[3] = NCI Yeast Anticancer Drug Screen. Data for the sgs1 mgt1 strain (AID 161);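 also: 0% = growth of cultures given vehicle only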; settings: S. cerevisiae sgs1 mgt1 strain, stronger effect = higher value
Outline: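 Read-out: growth inhibition vs vehicle controls. Cells: mutant yeast strain deficient in DNA damage repair.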

[4] = NCI Yeast Anticancer Drug Screen. Data for the cln2 rad14 strain (AID 165);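 also: 0% = growth equal to vehicle treated cultures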; settings: S. cerevisiae cln2 rad14 strain, stronger effect = higher value
Outline: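 cln2 rad14 yeast strain; compound exposure; growth inhibition read vs vehicle controls.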

[5] = NCI Yeast Anticancer Drug Screen. Data for the bub3 strain (AID 167); settings: S. cerevisiae bub3 mutant strain, stronger effect = higher value
Outline: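 Steps: expose the mutant yeast strain to compound; grow alongside vehicle-treated cultures; measure growth; express inhibition against the vehicle cultures.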

[6] = NCI Yeast Anticancer Drug Screen. Data for the mlh1 rad18 strain (AID 175); settings: S. cerevisiae mlh1 rad18 strain growth inhibition, stronger effect = higher value
Outline: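 Yeast w/ defined DNA-repair lesions; compound exposure; growth vs vehicle controls → % inhibition.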

[7] = at 5.0 µM (retest, dose inferred, filed as 0.5)
[8] = at 50.0 µM (retest, dose inferred, filed as 5.0)

Measured: growth inhibition

c1ccc2c(c1)c1cccc3c4c5ccccc5c5cccc(c2c13)c54
active: [4]; at 50.0 µM 78.1%
inactive: [1]; [7] -1% | [1]; [8] -1% | [1]; at 50.0 µM 1.9% | [2]; [7] -2% | [2]; [8] 0% | [2]; at 50.0 µM 15.7% | [3]; [7] -2% | [3]; [8] -1% | [3]; at 50.0 µM 11.4% | [4]; [7] 1% | [4]; [8] -5% | [5]; [7] 0% | [5]; [8] 1% | [5]; at 50.0 µM -1.25% | [6]; [7] -3% | [6]; [8] -2% | [6]; at 50.0 µM 14.6%

CNC(=O)Oc1ccccc1/C=N\Sc1ccc(Cl)cc1
active: [1]; at 50.0 µM 97.2% | [2]; at 50.0 µM 99% | [3]; at 50.0 µM 98.9% | [4]; at 50.0 µM 82.8% | [5]; at 50.0 µM 98.6% | [6]; at 50.0 µM 99.2%
inactive: [1]; [7] -2% | [1]; [8] 21% | [2]; [7] 1% | [2]; [8] 21% | [3]; [7] 3% | [3]; [8] 43% | [4]; [7] -4% | [4]; [8] 10% | [5]; [7] -4% | [5]; [8] 6% | [6]; [7] -2% | [6]; [8] 35%

CC1(C)N([O-])[N+](=O)C1(C)Br (configuration not stated)
inactive: [1]; [7] 23% | [1]; [8] 15% | [1]; at 50.0 µM -2.45% | [2]; [7] 19% | [2]; [8] 13% | [2]; at 50.0 µM -10.3% | [3]; [7] 21% | [3]; [8] 24% | [3]; at 50.0 µM -20.2% | [4]; [7] 12% | [4]; [8] 24% | [4]; at 50.0 µM 19.5% | [5]; [7] 19% | [5]; [8] 20% | [5]; at 50.0 µM 5.55% | [6]; [7] 20% | [6]; [8] 15% | [6]; at 50.0 µM 11.4%

O=c1[nH]cc(Cn2cnc3ncccc3c2=O)c(=O)[nH]1
inactive: [1]; [7] -5% | [1]; [8] -4% | [1]; at 50.0 µM 6.4% | [2]; [7] -5% | [2]; [8] -5% | [2]; at 50.0 µM 7.55% | [3]; [7] -3% | [3]; [8] -1% | [3]; at 50.0 µM -2.1% | [4]; [7] -3% | [4]; [8] -11% | [4]; at 50.0 µM 40.5% | [5]; [7] -4% | [5]; [8] -2% | [5]; at 50.0 µM -18.2% | [6]; [7] -8% | [6]; [8] -5% | [6]; at 50.0 µM -16.5%
